The whole screen tested about 5,500 compounds, of which about 2,000 (36%) were called active. Roughly 18% stayed inconclusive and do not appear here. Rule as the data show it: active = normalized growth mostly below about 0.91 (no sharp cut-off); inconclusive = no clear call, values can overlap the other calls; inactive = mostly above about 0.92. The list shows a part of the results.
Assay: chemical genetic growth profiling, strain panel (AID 1159580);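 also: tested at 20 µM; growth read once vehicle control cultures reached saturation at 30 °C; 1 = growth at the plate median or of vehicle wells; lower values mean less growth of the strain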
Conditions: S. cerevisiae deletion strains, growth OD

Measured: normalized growth

O=C(Nc1ccccc1Sc1ccc(C(F)(F)F)cc1[N+](=O)[O-])C(Cl)Cl
inactive: locus YAR019C, strain CDC15, stronger effect = lower value 0.997 | locus YBL105C, strain PKC1, stronger effect = lower value 0.994 | locus YBR135W, strain CKS1, stronger effect = lower value 0.987 | locus YBR136W, strain MEC1, stronger effect = lower value 0.991 | locus YBR160W, strain CDC28, stronger effect = lower value 0.994 | locus YDL017W, strain CDC7, stronger effect = lower value 1.01 | locus YDL028C, strain MPS1, stronger effect = lower value 0.992 | locus YDL101C, strain DUN1, stronger effect = lower value 0.983 | locus YDL108W, strain KIN28, stronger effect = lower value 0.991 | locus YDL132W, strain cdc53, stronger effect = lower value 0.994 | locus YDL214C, strain PRR2, stronger effect = lower value 0.952 | locus YDR052C, strain DBF4, stronger effect = lower value 1 | locus YDR054C, strain cdc34, stronger effect = lower value 0.998 | locus YDR226W, strain ADK1, stronger effect = lower value 0.993 | locus YDR477W, strain SNF1, stronger effect = lower value 0.985 | locus YER123W, strain YCK3, stronger effect = lower value 0.958 | locus YER133W, strain GLC7, stronger effect = lower value 0.959 | locus YFL009W, strain cdc4, stronger effect = lower value 0.995 | locus YFL029C, strain CAK1, stronger effect = lower value 0.996 | locus YFR003C, strain YPI1, stronger effect = lower value 0.986 | locus YFR019W, strain FAB1, stronger effect = lower value 0.955 | locus YFR028C, strain CDC14, stronger effect = lower value 0.983 | locus YGR040W, strain KSS1, stronger effect = lower value 0.964 | locus YGR052W, strain FMP48, stronger effect = lower value 0.963 | locus YGR092W, strain DBF2, stronger effect = lower value 0.909 | locus YHR030C, strain SLT2, stronger effect = lower value 0.985 | locus YHR079C, strain IRE1, stronger effect = lower value 0.973 | locus YHR082C, strain KSP1, stronger effect = lower value 1.02 | locus YHR205W, strain SCH9, stronger effect = lower value 0.864 | locus YIL147C, strain SLN1, stronger effect = lower value 0.995 | locus YJL095W, strain BCK1, stronger effect = lower value 0.894 | locus YJL128C, strain PBS2, stronger effect = lower value 0.945 | locus YJL157C, strain FAR1, stronger effect = lower value 0.961 | locus YJR016C, strain ILV3, stronger effect = lower value 0.999 | locus YJR066W, strain TOR1 (second series), stronger effect = lower value 0.933 | locus YJR066W, strain TOR1, stronger effect = lower value 1.01 | locus YKL048C, strain ELM1, stronger effect = lower value 0.949 | locus YKL067W, strain YNK1, stronger effect = lower value 0.934 | locus YKL101W, strain HSL1, stronger effect = lower value 0.946 | locus YKL193C, strain SDS22, stronger effect = lower value 0.996 | locus YKL203C, strain TOR2, stronger effect = lower value 1.01 | locus YLR113W, strain HOG1, stronger effect = lower value 0.907 | locus YLR133W, strain CKI1, stronger effect = lower value 0.947 | locus YLR403W, strain SFP1, stronger effect = lower value 0.915 | locus YML070W, strain DAK1, stronger effect = lower value 0.938 | locus YMR001C, strain CDC5, stronger effect = lower value 0.998 | locus YMR205C, strain PFK2 (second series), stronger effect = lower value 0.953 | locus YMR277W, strain FCP1, stronger effect = lower value 0.984 | locus YNL006W, strain LST8, stronger effect = lower value 0.986 | locus YNL020C, strain ARK1, stronger effect = lower value 0.959 | locus YNL161W, strain CBK1, stronger effect = lower value 0.993 | locus YNL183C, strain NPR1, stronger effect = lower value 0.96 | locus YNL207W, strain RIO2, stronger effect = lower value 0.989 | locus YNL222W, strain SSU72, stronger effect = lower value 0.99 | locus YNL307C, strain MCK1 (second series), stronger effect = lower value 0.903 | locus YOL078W, strain AVO1, stronger effect = lower value 0.99 | locus YOL136C, strain PFK27, stronger effect = lower value 0.907 | locus YOR061W, strain CKA2, stronger effect = lower value 0.97 | locus YOR119C, strain RIO1, stronger effect = lower value 1.05 | locus YOR231W, strain MKK1, stronger effect = lower value 0.935 | locus YOR329C, strain SCD5, stronger effect = lower value 0.997 | locus YPL031C, strain PHO85, stronger effect = lower value 0.984 | locus YPL153C, strain RAD53, stronger effect = lower value 0.991 | locus YPL204W, strain HRR25, stronger effect = lower value 0.958 | locus YPL209C, strain IPL1, stronger effect = lower value 0.992 | locus YPL256C, strain CLN2, stronger effect = lower value 1.02 | locus YPR025C, strain CCL1, stronger effect = lower value 0.997 | locus YPR106W, strain ISR1, stronger effect = lower value 0.996 | locus YPR111W, strain DBF20, stronger effect = lower value 0.967 | strain NNK1, stronger effect = lower value 0.976 | strain TSCII, stronger effect = lower value 0.992

From PubChem BioAssay AID1159580 (chemical genetic matrix, 2015)
